Experimental data from the supplement of paper PMC13380429.

Test system: Vero E6 infected with SARS-CoV-2
Assay: inhibition of SARS-CoV-2 cytopathic effect; higher = more antiviral protection, active = above 15
Conditions: 48 h

Measured: inhibition of SARS-CoV-2 cytopathic effect

CC(C)(O)C(=O)N1CCN(c2ccc(C(F)(F)F)c(C3=C(c4c[nH]c5ccccc45)C(=O)NC3=O)c2)CC1
inactive: 1 nM -0.88% | 8.33 nM -0.68% | 100 nM -5.41% | 833.33 nM -0.21% | 10000 nM 4.03%

CCCNC(C)C(=O)Nc1c(C)csc1C(=O)OC (stereo not given) [articaine]
inactive: 1 nM -0.23% | 8.33 nM 0.85% | 100 nM 0.42% | 833.33 nM 4.27% | 10000 nM -2.09%

CCOC(=O)c1ccc(N2NC(=O)/C(=C/c3ccc([N+](=O)[O-])o3)C2=O)cc1
inactive: 1 nM 1.63% | 8.33 nM -1.91% | 100 nM -0.91% | 833.33 nM -2.48% | 10000 nM -6.2%

CC(C)[C@H]1C(=O)N[C@@H](CCCNC(=N)N)C(=O)NCC(=O)N[C@@H](CC(=O)O)C(=O)N[C@H](Cc2ccccc2)C(=O)N1C [cilengitide]
inactive: 1 nM -2.16% | 8.33 nM -0.5% | 100 nM -4.67% | 833.33 nM -11.1% | 10000 nM -12.6%

C[C@@H]1[C@H](O)[C@@H](C)/C=C/C=C/C=C/C=C/C=C/C=C/C=C/[C@H](O[C@@H]2O[C@H](C)[C@@H](O)[C@H](N)[C@@H]2O)C[C@@H]2O[C@](O)(C[C@@H](O)C[C@@H](O)[C@H](O)CC[C@@H](O)C[C@@H](O)CC(=O)O[C@H]1C)C[C@H](O)[C@H]2C(=O)O [amphotericin-b]
inactive: 1 nM -1.34% | 8.33 nM 0.44% | 100 nM -1.99% | 833.33 nM -0.45% | 10000 nM 3.31%

N=C(N)NC(=O)c1nc(Cl)c(N)nc1N [amiloride]
inactive: 1 nM 3.13% | 8.33 nM 3.86% | 100 nM 2.25% | 833.33 nM 3.19% | 10000 nM 3.14%

CCCCCCCC/C=C\CCCCCCCC(=O)N[C@@H](CO)Cc1ccc(O)cc1
inactive: 1 nM 0.56% | 8.33 nM -0.46% | 100 nM 1.38% | 833.33 nM 1.23% | 10000 nM -2.65%

COC(=O)Nc1nc2cc(SC(C)C)ccc2[nH]1 [methiazole]
inactive: 1 nM 0.45% | 8.33 nM 0.55% | 100 nM 2.08% | 833.33 nM 2.73% | 10000 nM -1.24%

OC(CN1CCN(c2cccc(Cl)c2)CC1)C(c1ccccc1)c1ccccc1 (stereo not given)
inactive: 1 nM 2.69% | 8.33 nM 4.95% | 100 nM 2.68% | 833.33 nM 1.94% | 10000 nM 3.63%

COc1ccc2cc1Oc1ccc(cc1)C[C@H]1c3c(cc4c(c3Oc3cc5c(cc3OC)CCN(C)[C@@H]5C2)OCO4)CCN1C [cepharanthine]
active: 10000 nM 21.3%
inactive: 1 nM -0.29% | 8.33 nM -1.27% | 100 nM -1.35% | 833.33 nM -2.66%

CN(C)[C@@H]1CCc2[nH]c3ccc(NC(=O)c4ccc(F)cc4)cc3c2C1
inactive: 1 nM -0.2% | 8.33 nM 0.81% | 100 nM 1.23% | 833.33 nM 3.46% | 10000 nM 4.97%

[NH-]c1c[n+](N2CCOCC2)no1 [linsidomine]
inactive: 1 nM 0.45% | 8.33 nM 3.55% | 100 nM 0.57% | 833.33 nM -0.32% | 10000 nM 1.99%

OCCOCCN1CCN(C(c2ccccc2)c2ccc(Cl)cc2)CC1 (stereo not given) [hydroxyzine]
inactive: 1 nM 1.41% | 8.33 nM 0.93% | 100 nM 1.56% | 833.33 nM -1.88% | 10000 nM -4.3%

Cc1cc(C(=CNc2ccc(Cl)cc2)C(=O)Nc2ccc(Cl)cc2)on1
inactive: 1 nM -1.14% | 8.33 nM -1.99% | 100 nM -2% | 833.33 nM -0.86% | 10000 nM 0.28%

CCOc1ccc(NC(C)=O)cc1 [phenacetin]
inactive: 1 nM 0.72% | 8.33 nM -3.1% | 100 nM 1.64% | 833.33 nM 0.87% | 10000 nM 0.81%

C[N+]1([O-])[C@@H]2C[C@@H](OC(=O)[C@H](CO)c3ccccc3)C[C@H]1[C@@H]1O[C@@H]12 (stereo not given in full) [scopolamine-N-oxide]
inactive: 1 nM 7.18% | 8.33 nM 4.58% | 100 nM 3.81% | 833.33 nM 13.6% | 10000 nM 3.51%

CCn1c2ccccc2c2cc(CNC)ccc21
inactive: 1 nM 4.22% | 8.33 nM 4.54% | 100 nM -0.29% | 833.33 nM -0.75% | 10000 nM -3.22%

Cc1c(O)c(=O)ccn1C [deferiprone]
inactive: 1 nM 0.05% | 8.33 nM 0.64% | 100 nM 1.45% | 833.33 nM 3.35% | 10000 nM 0.91%

Cc1ccccc1-n1c(Cn2ncc3c(N)ncnc32)nc2cccc(C)c2c1=O
active: 10000 nM 54.3%
inactive: 1 nM -1.01% | 8.33 nM 0.63% | 100 nM 0.62% | 833.33 nM -3.58%

Cc1cnc(-c2ccccc2C(C)C)nc1NCc1ccc(-n2ccnn2)cc1
inactive: 1 nM -3.33% | 8.33 nM -2.94% | 100 nM -0.44% | 833.33 nM 0.3% | 10000 nM 1.03%

COC(=O)Nc1nc2cc(C(=O)c3cccs3)ccc2[nH]1 [nocodazole]
inactive: 1 nM 2.2% | 8.33 nM 3.05% | 100 nM 0.53% | 833.33 nM 1.99% | 10000 nM -1.47%

CN(C)CCOc1cc(-c2cn[nH]c2)ccc1NC(=O)C1COc2ccccc2O1 (stereo not given)
inactive: 1 nM -1.4% | 8.33 nM 1.35% | 100 nM 0.53% | 833.33 nM -5.69% | 10000 nM -6.4%

Cn1c(COP(=O)(NCCBr)NCCBr)cnc1[N+](=O)[O-]
inactive: 1 nM -3.18% | 8.33 nM -1.04% | 100 nM 0.12% | 833.33 nM -0.54% | 10000 nM -3.06%

c1ccc(CN2CCC3(CCc4ccccc43)CC2)cc1
inactive: 1 nM -1.07% | 8.33 nM -1.48% | 100 nM 0.06% | 833.33 nM 1.63% | 10000 nM 0.48%

CCCCCOC(=O)Nc1nc(=O)n([C@@H]2O[C@H](C)[C@@H](O)[C@H]2O)cc1F [capecitabine]
inactive: 1 nM -2.56% | 8.33 nM 0.42% | 100 nM -1.36% | 833.33 nM -0.59% | 10000 nM -1.14%

CCNC(=O)[C@@H]1CCCN1C(=O)[C@H](CCCNC(=N)N)NC(=O)[C@H](CC(C)C)NC(=O)[C@@H](C)NC(=O)[C@H](Cc1ccc(O)cc1)NC(=O)[C@H](CO)NC(=O)[C@H](Cc1c[nH]c2ccccc12)NC(=O)[C@H](Cc1cnc[nH]1)NC(=O)[C@@H]1CCC(=O)N1 [alarelin]
inactive: 1 nM -0.73% | 8.33 nM -1.67% | 100 nM 0.97% | 833.33 nM 1.34% | 10000 nM -0.57%

CCCN1CCN(c2ccc(C(=O)NC3(C(=O)NCC#N)CCCCC3)cc2)CC1 [balicatib]
inactive: 1 nM 3.8% | 8.33 nM 0.96% | 100 nM -1.9% | 833.33 nM 0.29% | 10000 nM 10.8%

C[N+]1(C)[C@@H]2C[C@@H](OC(=O)C(O)(c3cccs3)c3cccs3)C[C@H]1[C@@H]1O[C@@H]12 [tiotropium]
inactive: 1 nM 0.89% | 8.33 nM -2.54% | 100 nM -2.45% | 833.33 nM -5.08% | 10000 nM -3.35%

CCS(=O)(=O)N(Cc1cccnc1)c1cccc(-c2ccc(C#N)cc2)c1
inactive: 1 nM 1.24% | 8.33 nM 1.74% | 100 nM 1.23% | 833.33 nM 4.38% | 10000 nM 8.38%

Clc1ccc(C(Cn2ccnc2)OCc2csc3c(Cl)cccc23)c(Cl)c1 (stereo not given) [sertaconazole]
inactive: 1 nM 0.24% | 8.33 nM 1.06% | 100 nM -0.32% | 833.33 nM 1.68% | 10000 nM -2.97%

CC(C)NCC(O)c1ccc(N)c(C#N)c1 (stereo not given) [cimaterol]
inactive: 1 nM 6.86% | 8.33 nM 6.95% | 100 nM 10.5% | 833.33 nM 3.99% | 10000 nM 4.49%

C[C@@H]1CN(CC(=O)Nc2ccc3c(c2)Cc2cccc(-c4cc(=O)cc(N5CCOCC5)o4)c2S3)C[C@H](C)O1
active: 10000 nM 35.7%
inactive: 1 nM -2.04% | 8.33 nM 0.24% | 100 nM 2.16% | 833.33 nM 2.87%

CCOCCn1c(C2CCN(CCc3ccc(C(C)(C)C(=O)O)cc3)CC2)nc2ccccc21 [bilastine]
inactive: 1 nM -1.57% | 8.33 nM -0.88% | 100 nM -1.39% | 833.33 nM -1.14% | 10000 nM -0.38%

N=C(N)c1ccc(OCCCCCOc2ccc(C(=N)N)cc2)cc1 [pentamidine]
inactive: 1 nM -3.18% | 8.33 nM -3.29% | 100 nM -4.34% | 833.33 nM -11.7% | 10000 nM 1.08%

O=C(O)C[C@H]1CC[C@H](c2ccc(NC(=O)c3nnc(Nc4ccc(F)c(F)c4)o3)cc2)CC1
inactive: 1 nM -0.14% | 8.33 nM -0.74% | 100 nM 0.13% | 833.33 nM -2.59% | 10000 nM -0.04%

C(=C\c1ccccc1)/CN1CCN(CCOC(c2ccccc2)c2ccccc2)CC1
inactive: 1 nM -2.82% | 8.33 nM 0.59% | 100 nM -0.97% | 833.33 nM 0.92% | 10000 nM 4.63%

Nc1nc(NC2CC2)c2ncn([C@H]3C=C[C@@H](CO)C3)c2n1
inactive: 1 nM -0.53% | 8.33 nM -0.06% | 100 nM 0.24% | 833.33 nM 0.84% | 10000 nM 0.33%

Cn1c([N+](=O)[O-])cnc1COC(N)=O [ronidazole]
inactive: 1 nM 2.87% | 8.33 nM 0.97% | 100 nM 1.04% | 833.33 nM 2.17% | 10000 nM 2.12%

O=S1(=O)OC(c2ccc(O)cc2)(c2ccc(O)cc2)c2ccccc21 [phenolsulfonphthalein]
inactive: 1 nM -0.46% | 8.33 nM -1.87% | 100 nM -1.84% | 833.33 nM -1.16% | 10000 nM 3.89%
